Inconclusive results are not listed. Where a call stands in place of a potency, no number is given. Calls of active or inactive are those of the source. Calls follow the shape of the dose curve; as a rule, active = well fitted inhibition curve with a large enough effect; inconclusive = small, poorly fitted or top-dose-only effect; inactive = flat fitted curve, though single readings scatter.

The text below walks through data of PubChem BioAssay (NCATS).

The assay concerns Zika virus NS2B-NS3 protease. Nature of the assay: Primary screen GU AMC qHTS for Zika virus inhibitors (AID 1347154). Also: nearly all actives have a fitted effect of over 70% in size. The conditions noted are these: Zika NS2B-NS3 unlinked protease, AMC fluorogenic substrate; series mostly up to 54.1 µM. In outline: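 Fluorogenic AMC-substrate cleavage by noncovalent NS2B-NS3 protease complex (25 nM, pH 8.0 Tris buffer with Tween 20) followed for 15 minutes at room temperature (~20% conversion). Percent inhibition from ex340/em450 signal change, fitted by 4-parameter Hill equation.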
For orientation: In qHTS, concentration-response curves come from the screen itself.
On to `CC1(C)CCC[C@@]2(C)[C@@H]1CC[C@@]1(C)OC(=O)C[C@H]21`, for which the Potency result was “inactive”. Under `O=c1[nH]cnc2c1ncn2[C@H]1CC[C@@H](CO)O1` stands “inactive”; under `C=C1C(=O)[C@@]23C(CC[C@@H]1[C@H]2O)[C@@]12CO[C@]3(O)[C@@H](O)[C@@H]1C(C)(C)CC[C@@H]2O` (stereo partly specified), “inactive”; under `CC1(C)O[C@H]2C[C@@H]3[C@H]4CCC5=CC(=O)C=C[C@]5(C)[C@@]4(F)[C@@H](O)C[C@]3(C)[C@]2(C(=O)CO)O1`, “inactive”. `CC1(C)S[C@H]2[C@H](NC(=O)[C@@H](N)c3ccc(O)cc3)C(=O)N2[C@@H]1C(=O)O`: the Potency result was “inactive”. Consider `O=C1NC(=O)C(=Cc2ccc3c(c2)OC(F)(F)O3)S1`, for which the Potency result was “inactive”. With `NS(=O)(=O)c1cccc2c1C(=O)c1cccc(O)c1C2=O` the entry was “inactive”; with `CN(C)C1CCN(C(=O)c2ccc(NC(=O)Nc3nc(N4CCOCC4)nc(N4CCOCC4)n3)cc2)CC1`, “inactive”; with `Nc1ncnc2c1ncn2[C@@H]1O[C@@H](CO)[C@H](O)[C@H]1O`, “inactive”. On to `COc1cccc(-c2cc(=O)c3ccccc3o2)c1N`, for which the Potency result is “inactive”. In the case of `CC[C@]1(O)C[C@@H]2CN(CCc3c([nH]c4ccccc34)[C@@](C(=O)OC)(c3cc4c(cc3OC)N(C=O)[C@@H]3C45CCN4CC=C[C@](CC)([C@H]45)[C@@H](OC(C)=O)[C@]3(O)C(=O)OC)C2)C1` (stereo partly specified), the Potency entry is “inactive”.
